Laboratory results: PubChem BioAssay
The source made the active and inactive calls.

Legend:
[1] = E. coli DRC41 culture turbidity changes, primary screen, E. coli filamentation inducer project, strain DRC41, OD650, 48 h (AID 1152);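 also: E. coli MC1000 strain DRC41 lacking acrAB efflux pump and sulA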; settings: E. coli DRC41 (acrAB sulA), higher = more signal, called active from +8 up or from −8 down
[2] = small-molecule binders of probe aLefty1, primary screen, biochemical, small-molecule microarray, 635/667 nm fluorescence (AID 1153); settings: higher = more signal;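 also: score merges spot fluorescence with signal-to-noise ratio from the scanned slide images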
[3] = PSAC antagonists in infected red cells, primary screen, cell-based, P. falciparum Indochina, OD700, 1 h (AID 1154); settings: P. falciparum Indochina infected RBC osmotic lysis, higher = more signal, called active from +8 up or from −8 down
[4] = PSAC antagonists in infected red cells, primary screen, cell-based, P. falciparum Indochina, OD700, 2 h (AID 1155);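 also: lysis reports solute entry through the parasite surface anion channel PSAC; channel blockers reduce lysis of infected cells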; settings: P. falciparum Indochina infected erythrocytes, osmotic lysis OD700; higher = more signal, called active from +8 up or from −8 down
[5] = osmotic lysis modulators in infected erythrocytes, primary screen, PSAC antagonist project, cell-based, P. falciparum Indochina, OD700, 3 h (AID 1156); settings: higher = more signal, called active from +8 up or from −8 down
[6] = PSAC antagonists in infected red cells, primary screen, cell-based, P. falciparum Indochina, OD700, 18 h (AID 1157); settings: P. falciparum Indochina infected erythrocytes, osmotic lysis OD700, 18 h; higher = more signal, called active from +8 up or from −8 down
[7] = modulators of S6 phosphorylation in cells, primary screen, cell-based, A549, cytoblot, luminescence, serum-stimulated (AID 1158); settings: A549 phospho-S6 cytoblot, 5 h, higher = more signal;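 also: serum-stimulated A549 lung adenocarcinoma cells; signal is phosphorylated S6 detected by cytoblot immunostaining with HRP secondary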
[8] = molecular target: NADPH oxidase 2 (Homo sapiens) (UniProt P04839); experiment: NOX2-dependent H2O2 signal modulators, primary screen, NOX inhibitor project, cell-based, HEK293-NOX2, PMA-stimulated, Amplex Red fluorescence (AID 1159); settings: 45 min, higher = more signal, called active from +8 up or from −8 down; also: test concentration not given here
[9] = molecular target: NADPH oxidase 4 (Homo sapiens) (UniProt Q9NPH5); experiment: NOX4-dependent H2O2 signal modulators, primary screen, NOX inhibitor project, cell-based, HEK293-NOX4, tetracycline-induced, Amplex Red fluorescence (AID 1160); settings: 45 min, higher = more signal, called active from +8 up or from −8 down
[10] = molecular target: NADPH oxidase 5 (Homo sapiens) (UniProt Q96PH1); experiment: NOX5-dependent H2O2 signal modulators, primary screen, NOX inhibitor project, cell-based, HEK293-NOX5, Amplex Red fluorescence (AID 1161); settings: HEK293-NOX5, ionomycin, 45 min, higher = more signal
[11] = A549 cell viability effects, profiling panel, calcein-AM fluorescence, 48 h, basal (AID 1162); settings: higher = more signal; also: test concentration not given here
[12] = adipocyte viability effects, profiling panel, cell-based, 3T3-L1 adipocytes, calcein-AM fluorescence, 48 h, basal (AID 1163); settings: 3T3-L1 adipocytes viability, higher = more signal; also: test concentration not given here
[13] = HepG2 cell viability effects, profiling panel, calcein-AM fluorescence, 48 h, basal (AID 1164); settings: higher = more signal; also: test concentration not given here
[14] = MM1S cell viability effects, profiling panel, calcein-AM fluorescence, 48 h, basal (AID 1165); settings: higher = more signal;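 also: viability of MM1S multiple myeloma cells under basal unstimulated conditions; test concentration not given here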
[15] = basal RPMI8226 viability, no added stimulus, profiling panel, cell-based, calcein-AM fluorescence, 48 h, PK04 Diversity Set (AID 1166); settings: RPMI8226 myeloma viability, higher = more signal;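 also: cells grown under basal conditions without added stimulus; test concentration not given here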
[16] = basal HepG2 mitochondrial membrane potential changes, profiling panel, cell-based, JC-1 fluorescence, 24 h, 100 nL compound (AID 1167); settings: higher = more signal; also: test concentration not given here
[17] = basal 3T3-L1 adipocyte mitochondrial potential changes, profiling panel, cell-based, JC-1 fluorescence, 3T3-L1 adipocytes, 24 h, 100 nL compound (AID 1168); settings: JC-1 mitochondrial fluorescence, higher = more signal, called active from +8 up or from −8 down; also: test concentration not given here
[18] = basal RPMI8226 mitochondrial membrane potential changes, profiling panel, cell-based, JC-1 fluorescence, 24 h, 100 nL compound (AID 1169); settings: RPMI8226 myeloma, JC-1 mitochondrial potential fluorescence, higher = more signal; also: test concentration not given here
[19] = basal MM1S mitochondrial membrane potential changes, profiling panel, cell-based, JC-1 fluorescence, 24 h, 100 nL compound (AID 1170); settings: higher = more signal; also: test concentration not given here
[20] = A549 lung cancer cell viability effects, profiling panel, resazurin fluorescence, 24 h, PK04 Diversity Set (AID 1171); settings: higher = more signal, called active from +8 up or from −8 down; also: test concentration not given here

Chain of NADPH oxidase 5 (Homo sapiens) (Q96PH1 whole entry, looked up): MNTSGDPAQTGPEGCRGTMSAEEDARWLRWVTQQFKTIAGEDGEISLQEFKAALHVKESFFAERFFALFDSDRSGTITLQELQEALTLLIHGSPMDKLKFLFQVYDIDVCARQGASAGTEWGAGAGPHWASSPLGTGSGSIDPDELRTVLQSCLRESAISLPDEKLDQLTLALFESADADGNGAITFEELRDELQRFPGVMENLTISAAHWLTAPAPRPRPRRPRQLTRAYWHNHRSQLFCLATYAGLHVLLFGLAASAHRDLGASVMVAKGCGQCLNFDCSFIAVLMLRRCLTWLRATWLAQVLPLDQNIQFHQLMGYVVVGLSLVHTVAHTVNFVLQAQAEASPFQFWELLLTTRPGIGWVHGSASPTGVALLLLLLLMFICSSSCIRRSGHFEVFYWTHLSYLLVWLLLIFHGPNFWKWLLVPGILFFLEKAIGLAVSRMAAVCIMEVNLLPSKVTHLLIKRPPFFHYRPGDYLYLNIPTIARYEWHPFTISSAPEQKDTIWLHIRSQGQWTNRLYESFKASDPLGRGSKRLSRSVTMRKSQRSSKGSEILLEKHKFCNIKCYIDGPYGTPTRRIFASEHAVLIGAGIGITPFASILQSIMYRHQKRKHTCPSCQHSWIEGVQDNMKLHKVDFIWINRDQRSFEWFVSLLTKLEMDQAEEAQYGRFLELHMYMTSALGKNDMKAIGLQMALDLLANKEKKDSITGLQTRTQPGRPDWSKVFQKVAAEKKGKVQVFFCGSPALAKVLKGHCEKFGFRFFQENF
Chain of NADPH oxidase 2 (Homo sapiens) (P04839 whole entry, looked up): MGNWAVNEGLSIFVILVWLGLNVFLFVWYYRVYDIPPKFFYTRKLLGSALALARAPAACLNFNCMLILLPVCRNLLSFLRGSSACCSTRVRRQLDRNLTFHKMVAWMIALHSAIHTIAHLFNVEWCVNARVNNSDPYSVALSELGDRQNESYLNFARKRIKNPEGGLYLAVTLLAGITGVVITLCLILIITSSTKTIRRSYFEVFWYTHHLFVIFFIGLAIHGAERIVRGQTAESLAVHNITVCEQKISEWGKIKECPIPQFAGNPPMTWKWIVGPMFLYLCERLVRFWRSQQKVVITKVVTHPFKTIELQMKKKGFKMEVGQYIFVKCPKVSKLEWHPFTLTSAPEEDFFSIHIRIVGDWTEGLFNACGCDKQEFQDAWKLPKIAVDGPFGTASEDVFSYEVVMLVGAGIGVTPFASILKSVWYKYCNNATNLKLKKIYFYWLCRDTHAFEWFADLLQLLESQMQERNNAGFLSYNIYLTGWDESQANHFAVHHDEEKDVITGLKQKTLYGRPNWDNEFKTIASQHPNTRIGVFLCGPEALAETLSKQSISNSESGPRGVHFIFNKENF
Chain of NADPH oxidase 4 (Homo sapiens) (Q9NPH5 whole entry, looked up): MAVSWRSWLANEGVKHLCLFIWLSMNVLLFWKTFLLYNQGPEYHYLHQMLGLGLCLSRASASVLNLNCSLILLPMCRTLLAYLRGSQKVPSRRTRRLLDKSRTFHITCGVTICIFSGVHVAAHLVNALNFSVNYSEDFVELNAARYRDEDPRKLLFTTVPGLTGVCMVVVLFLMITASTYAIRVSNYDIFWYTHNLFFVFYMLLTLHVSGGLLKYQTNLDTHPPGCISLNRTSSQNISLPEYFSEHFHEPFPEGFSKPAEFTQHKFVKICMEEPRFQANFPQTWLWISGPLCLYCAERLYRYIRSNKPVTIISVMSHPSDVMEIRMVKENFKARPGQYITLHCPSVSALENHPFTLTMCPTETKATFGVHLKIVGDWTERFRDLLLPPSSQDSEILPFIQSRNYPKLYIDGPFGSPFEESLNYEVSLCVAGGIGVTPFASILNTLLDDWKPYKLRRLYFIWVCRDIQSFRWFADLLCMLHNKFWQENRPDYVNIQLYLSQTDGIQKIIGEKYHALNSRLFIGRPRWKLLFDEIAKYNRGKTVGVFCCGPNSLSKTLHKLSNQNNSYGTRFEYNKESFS

| Structure (SMILES) | z-score [1] | composite z-score [2] | z-score [3] | z-score [4] | z-score [5] | z-score [6] | z-score [7] | z-score [8] | z-score [9] | z-score [10] | z-score [11] | z-score [12] | z-score [13] | z-score [14] | z-score [15] | z-score [16] | z-score [17] | z-score [18] | z-score [19] | z-score [20] |
| --- | --- | --- | --- | --- | --- | --- | --- | --- | --- | --- | --- | --- | --- | --- | --- | --- | --- | --- | --- | --- |
| C[C@H]1C=CCC(=O)OC[C@H](C)C(=O)N2CCC[C@H]2C(=O)OC1 | 0.392 (inactive) | -0.199 | 0.158 (inactive) | -0.157 (inactive) | 0.484 (inactive) | 0.0217 (inactive) | -0.732 | 0.166 (inactive) | 0.515 (inactive) | -0.957 | -0.531 | -1.21 | -0.51 | 0.391 | 0.0245 | 0.291 | -0.696 (inactive) | -0.148 | -0.828 | 0.283 (inactive) |
| C=CC[C@@H]1C=C[C@H](ON=C[C@@H](NS(=O)(=O)c2ccc(C)cc2)[C@H](C)C=CCC(=O)OC)[C@@H](CO)O1 | 0.171 (inactive) | -0.191 | 1.16 (inactive) | 0.278 (inactive) | 0.0436 (inactive) | 0.343 (inactive) | -0.738 | -0.0272 (inactive) | 0.118 (inactive) | -0.286 | 0.309 | 0.359 | 0.405 | 0.465 | -0.915 | -0.836 | -0.959 (inactive) | 0.117 | -0.979 | -1.03 (inactive) |
| COC(=O)CC=C[C@@H](C)[C@@H](C=NOC(C)CN1CCCCc2nc(C)c(C)cc21)OC (stereo not given in full) | -0.0952 (inactive) | -0.0501 | 1.78 (inactive) | 0.322 (inactive) | -0.29 (inactive) | 0.441 (inactive) | -0.637 | -2.01 (inactive) | -0.392 (inactive) | -1.52 | -0.165 | -0.213 | -0.0272 | -1.74 | -0.444 | -0.254 | -0.142 (inactive) | -0.497 | 0.444 | 0.0399 (inactive) |
| CCOC(=O)[C@H](Cc1ccccc1)NC(=O)CCC1CC(OC(=O)NCc2ccc3c(c2)OCO3)CC2(CCCC(COC(=O)NCCOC)O2)O1 (stereo not given in full) | -0.11 (inactive) | -0.0428 | -1.89 (inactive) | -1.39 (inactive) | 0.61 (inactive) | -1.67 (inactive) | 2.53 | 0.195 (inactive) | -0.931 (inactive) | -2.16 | 0.58 | -0.182 | -0.971 | 1.05 | -1.56 | 0.724 | -0.844 (inactive) | -0.817 | -1.37 | 0.32 (inactive) |
| COC(=O)[C@H](Cc1ccccc1)NC(=O)[C@@H](C)CO | -0.388 (inactive) | 0.174 | 0.0772 (inactive) | -0.824 (inactive) | 0.811 (inactive) | -1.87 (inactive) | 1.92 | 0.966 (inactive) | 0.185 (inactive) | -2.94 | -0.457 | 0.802 | -0.196 | -2.56 | -2.56 | 0.892 | -0.218 (inactive) | -0.186 | -0.209 | -0.234 (inactive) |
| COC(=O)[C@@H]1CC[C@H](C)[C@@H](c2ccc(C)cc2)N1C(=O)c1ccc(C=NOC[C@H]2O[C@H](c3ccccc3)C=C[C@@H]2Oc2ccc(OC)cc2)cc1 | 0.229 (inactive) | -0.0236 | 0.639 (inactive) | 1.11 (inactive) | 0.708 (inactive) | 0.44 (inactive) | -0.0476 | 1.65 (inactive) | 0.846 (inactive) | 0.385 | -0.798 | -0.36 | -0.195 | 0.248 | -0.537 | 2.64 | -2.02 (inactive) | 0.833 | 0.0359 | 0.307 (inactive) |
| COc1ccc(COC(=O)NN=C2C[C@@H](O)[C@@H](O)[C@@H]3[C@@H]4C(=O)N(Cc5ccccc5)C(=O)[C@@H]4CC[C@@H]23)cc1 | 0.619 (inactive) | -0.0691 | 1.48 (inactive) | 0.363 (inactive) | -0.188 (inactive) | 0.648 (inactive) | -0.12 | -6.33 (inactive) | 0.284 (inactive) | -0.234 | -0.178 | -0.641 | -0.13 | 0.458 | 1.61 | 0.335 | -0.289 (inactive) | 0.76 | -1.46 | 0.399 (inactive) |
| CC(C)=CCCC(C)=CCON=C1C[C@@H](O)[C@@H](O)[C@@H]2[C@@H]3C(=O)N([C@@H](C)c4ccccc4)C(=O)[C@@H]3CC[C@@H]12 | -0.0368 (inactive) | 0.0794 | 0.336 (inactive) | -0.168 (inactive) | -0.291 (inactive) | 0.183 (inactive) | -0.814 | 0.311 (inactive) | -0.0815 (inactive) | -0.919 | -0.412 | 0.934 | -0.341 | 0.176 | -0.249 | -0.781 | -0.598 (inactive) | 0.0813 | 0.114 | -0.21 (inactive) |
| O=C1CCCC=C1C(O)C1CCCCC1 (stereo not given) | 0.411 (inactive) | -0.312 | -0.0549 (inactive) | 0.494 (inactive) | -0.663 (inactive) | 0.0748 (inactive) | -0.178 | 1.46 (inactive) | -0.419 (inactive) | -0.928 | -0.586 | -0.464 | -0.22 | 0.766 | -0.241 | -0.86 | -1.15 (inactive) | -0.121 | 0.327 | 0.436 (inactive) |
